Inconclusive results are not listed. Active and inactive are the calls of the source. Rule for the calls: active = hit-call score of the fitted dose curve at least 0.9, where 1 is the maximum; inconclusive = response in the unintended direction; inactive = score below 0.9.
The molecules below were run on ABC Transporter (ABCB1), ABCB1 (gene 5243) (assay: CLD_ABCB1_6hr: CellzDirect (CLD) Gene Expression Assay for ABC Transporter (ABCB1) at 6 hours (AID 2283659);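 note: hits raise ABCB1 transcript above the DMSO vehicle baseline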).
Protocol: CLD_6hr is a cell-based, multiplexed-readout assay that uses hepatocyte, a human liver primary cell, with measurements taken at 6 hours after chemical dosing in a 96-well plate.CLD_ABCB1_6hr is one of 16 assay component(s) measured or calculated from the CLD_6hr assay. It is designed to make measurements of mRNA induction, a form of inducible reporter, as detected with chemiluminescence signals by Quantitative Nuclease Protection Assay (qNPA) technology.Data from the assay component CLD_ABCB1_6hr was analyzed at the endpoint, CLD_ABCB1_6hr, in the positive analysis fitting direction relative to DMSO as the negative control and baseline of activity. Using a type of inducible reporter, gain-of-signal activity can be used to understand changes in the reporter gene as they relate to the gene ABCB1. Furthermore, this assay endpoint can be referred to as a primary readout. To generalize the intended target to other relatable targets, this assay endpoint is annotated to the transporter intended target family, where subfamily is ABC transporter.
Human hepatocyte cultures were treated daily for two consecutive days with fresh dosing solutions containing appropriate concentrations of the 320 ToxCast chemicals (chemical identities were blinded to CellzDirect and other ToxCast collaborators), vehicle control (0.2% DMSO), and positive control inducers as summarized in Table 1. Due to the large number of treatment groups and chemicals examined, the ToxCast chemicals were divided into two groups (spanning two independent cultures of hepatocytes from separate donor preparations (Hu778: ToxCast plates 1 and 2; Hu776: ToxCast plates 3 and 4). Each preparation of human hepatocyte cultures was treated with respective vehicle control, medium only control, set of six positive controls/reference chemicals for the five hepatic receptor pathways, and a subset of eight of the ToxCast chemicals (indoxacarb, pyrithiobac-sodium, norflurazon, cyhalofop-butyl, methomyl, thiram, acetochlor, and propiconazole). These replicate data, coupled with internal replicates designed within the blinded ToxCast chemical library, provided additional data to evaluate interindividual differences between hepatocyte preparations and their potential impact on chemical profiles.Cell morphology and integrity were evaluated using phase-contrast microscopy as an indicator of hepatocyte cell health (Tyson & Green, 1987). Cultures for each treatment group (i.e., media, vehicle [0.2% DMSO], positive control inducers [multiple concentrations], and the ToxCast chemicals [multiple concentrations]) were observed and cell morphology was assessed relative to vehicle control cultures at each harvest time point (0, 6, 24, or 48 h). […] Images were evaluated at the conclusion of the study to assess changes in cell integrity and account for the effects of chemical exposure on uncharacteristic changes in concentration-dependent gene expression profiles. The results from these determinations of apparent cytotoxicity were annotated (yes/no) alongside the corresponding qNPA data for reference.At the conclusion of each treatment period, hepatocyte cultures (96-well) were washed with 1 volume of HBSS, lysed by addition of 25 ul ArrayPlate lysis buffer (HTG, Tucson, AZ), and 70 ul/well of Denaturation Oil, denatured by incubation at 95C for 10 min, and frozen at approximately -70C until analysis by nuclease protection assay (qNPA) (Roberts et al., 2007). […]

Structure (SMILES) | outcome
CCNc1nc(NC(C)C)nc(SC)n1 | inactive
CN(C)c1nc(=O)n(C2CCCCC2)c(=O)n1C | inactive
Cc1ccccc1CO[C@@H]1C[C@@]2(C(C)C)CC[C@]1(C)O2 | inactive
CCSC(=O)N(CC)C1CCCCC1 | inactive
CCC(C)(CC)c1cc(NC(=O)c2c(OC)cccc2OC)on1 | inactive

These molecules were tested on Broad substrate specificity ATP-binding cassette transporter ABCG2 (Homo sapiens) (UniProt Q9UNQ0) (assay: CLD_ABCG2_6hr: CellzDirect (CLD) Gene Expression Assay for ABC Transporter (ABCG2) at 6 hours (AID 2283660)).
Chain of Broad substrate specificity ATP-binding cassette transporter ABCG2 (Homo sapiens) (Q9UNQ0 whole entry, looked up): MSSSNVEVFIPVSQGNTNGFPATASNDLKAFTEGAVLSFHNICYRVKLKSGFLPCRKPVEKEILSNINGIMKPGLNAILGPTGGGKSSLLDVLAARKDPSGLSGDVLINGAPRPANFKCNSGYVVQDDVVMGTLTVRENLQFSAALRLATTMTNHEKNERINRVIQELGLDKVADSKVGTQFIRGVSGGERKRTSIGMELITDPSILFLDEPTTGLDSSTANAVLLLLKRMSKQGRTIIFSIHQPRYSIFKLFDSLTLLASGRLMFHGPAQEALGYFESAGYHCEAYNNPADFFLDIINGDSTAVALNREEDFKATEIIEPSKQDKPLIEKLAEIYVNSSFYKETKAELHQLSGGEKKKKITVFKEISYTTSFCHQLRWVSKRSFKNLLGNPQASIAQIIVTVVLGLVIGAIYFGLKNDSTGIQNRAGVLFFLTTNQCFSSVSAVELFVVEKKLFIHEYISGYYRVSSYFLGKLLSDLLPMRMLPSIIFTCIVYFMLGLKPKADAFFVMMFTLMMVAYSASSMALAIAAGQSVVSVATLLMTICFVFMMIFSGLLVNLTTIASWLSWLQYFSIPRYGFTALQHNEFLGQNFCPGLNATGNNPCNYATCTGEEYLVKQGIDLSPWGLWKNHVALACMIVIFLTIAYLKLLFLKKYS
Procedure, shortened: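 ABCG2 mRNA induction measured by qNPA chemiluminescence in human primary hepatocyte cultures, 6 h post-dose. Chemicals tested at several concentrations against a 0.2% DMSO vehicle; positive-direction fit relative to DMSO.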

Structure (SMILES) | outcome
CN(C)c1nc(=O)n(C2CCCCC2)c(=O)n1C | inactive
Cc1ccccc1CO[C@@H]1C[C@@]2(C(C)C)CC[C@]1(C)O2 | inactive
CCC(C)(CC)c1cc(NC(=O)c2c(OC)cccc2OC)on1 | inactive

What follows are molecules tested on xenobiotic metabolism (CYP1A1), CYP1A1 (gene 1543) (assay: CLD_CYP1A1_6hr: CellzDirect (CLD) Gene Expression Assay for xenobiotic metabolism (CYP1A1) at 6 hours (AID 2283661);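 for AC50: potency for transcript induction above DMSO vehicle baseline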).
Procedure, shortened: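 Read-out 6 h post-dose: qNPA chemiluminescent quantitation of transcript induction against 0.2% DMSO. Cells were cultured primary human hepatocytes from two separate donor preparations; phase-contrast morphology annotated apparent cytotoxicity.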

Structure (SMILES) | AC50 | outcome
CCNc1nc(NC(C)C)nc(SC)n1 | 1.42 µM (active) | –
CN(C)c1nc(=O)n(C2CCCCC2)c(=O)n1C | – | inactive
Cc1ccccc1CO[C@@H]1C[C@@]2(C(C)C)CC[C@]1(C)O2 | – | inactive
CCSC(=O)N(CC)C1CCCCC1 | – | inactive
CCC(C)(CC)c1cc(NC(=O)c2c(OC)cccc2OC)on1 | – | inactive

Each molecule was assayed on Thyroperoxidase (TPO), gene 54314 (assay: CCTE_Simmons_AUR_rTPO: CCTE's Amplex UltraRed Assay for Thyroperoxidase (TPO) Inhibition, Simmons Lab (AID 2283662);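 for AC50: potency for loss of signal meaning inhibition of peroxidase activity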).
Procedure, shortened: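 Rat thyroid microsomes (5 ug protein) were incubated with test compound (8 concentrations, 5 nM–87.5 uM final, 0.5% DMSO), 25 uM Amplex UltraRed and 300 uM H2O2 in 200 mM phosphate buffer for 30 min at 37C in the dark; fluorescence read at 544/590 nm.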

Structure (SMILES) | AC50 | outcome
Cc1ccc(O)c(C)c1 | 18.2 µM (active) | –
O=C(O)C(F)(F)C(F)(F)C(F)(F)C(F)(F)C(F)(F)C(F)(F)C(F)(F)C(F)(F)F | – | inactive
Sc1ccccc1 | – | inactive
Oc1ccc(C(c2ccc(O)cc2)(C(F)(F)F)C(F)(F)F)cc1 | 21.7 µM (active) | –
C[C@]12CCC(=O)C=C1CC[C@@H]1[C@@H]2CC[C@]2(C)C(=O)CC[C@@H]12 | – | inactive
CCCCCCCCCc1ccc(O)cc1 | 10.5 µM (active) | –
CCC(=O)O[C@H]1CC[C@H]2[C@@H]3CCC4=CC(=O)CC[C@]4(C)[C@H]3CC[C@]12C | – | inactive
COc1ccc(O)c(C(C)(C)C)c1 | 0.701 µM (active) | –
CCCCCCCCCC[N+](C)(C)CCCCCCCCCC | 43.8 µM (active) | –
CCOP(=S)(OCC)SCSC(C)(C)C | 8.68 µM (active) | –
CC(C)(c1ccccc1)c1ccc(O)cc1 | 3.55 µM (active) | –
CCCCCCCCOC(=O)c1ccccc1C(=O)OCCCCCCCC | 11.8 µM (active) | –
Cc1ccccc1CO[C@@H]1C[C@@]2(C(C)C)CC[C@]1(C)O2 | 28 µM (active) | –
COS(=O)(=O)OC | 27 µM (active) | –
c1ccc(-c2ccccc2)cc1 | – | inactive
O=C(O)C(F)(F)C(F)(F)C(F)(F)C(F)(F)C(F)(F)C(F)(F)C(F)(F)C(F)(F)C(F)(F)F | 22.7 µM (active) | –
Oc1c(Cl)c(Cl)c(Cl)c(Cl)c1Cl | 8.93 µM (active) | –
O=C(NC(=O)c1c(F)cccc1F)Nc1cc(Cl)c(OC(F)(F)C(F)F)c(Cl)c1 | 20.7 µM (active) | –
Clc1ccc(C(Cl)(Cl)Cl)cc1 | – | inactive
CCC(C)(c1ccc(O)cc1)c1ccc(O)cc1 | 1.86 µM (active) | –
CC(c1ccc(O)cc1)(c1ccc(O)cc1)c1ccc(O)cc1 | 1.41 µM (active) | –
